Screening data (PubChem)
Rows were chosen to be rich in hits. Some 5.3% of all compounds tested hit in one or more screens of this group.
15-hLO-2 inh: inhibitors of human 15-lipoxygenase 2 (ALOX15B) | O15296 | purified 15hLO-2, xylenol orange hydroperoxide absorbance | Potency, µM (doses to about 57.1 µM), for inactives: top-dose activity change, negative = inhibition, hits mostly inhibitors | actives 0.56% (n = 110,000) | AID 881; further: potency means the concentration at half of the fitted maximal effect; nearly all actives have a fitted effect of over 60% in size
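Screening format was qHTS against 50 nM purified 15hLO-2 in Hepes pH 7.5 with detergent. Activity follows hydroperoxide formation from 45 uM arachidonic acid, measured as 573:405 nm absorbance ratio of the ferric-xylenol orange complex.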
PNC inhibitor: perinucleolar compartment assembly inhibition; PC3M PTB-GFP, PNC prevalence imaging, 16 h; stronger effect = lower value; activity change (PNC), negative = inhibition, % at 10 µM; actives 3.1% (n = 140,000); AID 2417;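 active means readout at or below -70, meaning at least 70% loss of cells showing the perinucleolar compartment, a nuclear body marking cancer cells; inconclusive means readout between -30 and a set limit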;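 further: plate controls were DMSO wells for no effect and camptothecin positive control wells for full effect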
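PC3M cells stably expressing PTB-GFP, 750–1000 cells/well, treated 16 h at 37 °C with compound (23 nl of library stock), in duplicate. After paraformaldehyde fixation and Hoechst stain, imaged at 20x; PNC prevalence scored by image analysis.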
12-hLO inh: inhibitors of human 12-lipoxygenase (ALOX12) | P18054 | purified 12-hLO, xylenol orange hydroperoxide absorbance | Potency, µM (series often up to 57.1 µM), for inactives: top-dose activity change, negative = inhibition, hits mostly inhibitors | actives 0.12% (n = 150,000); further: potency means the concentration at half of the fitted maximal effect; nearly all actives have a fitted effect of over 55% in size
Target sequence (P18054 whole entry, looked up): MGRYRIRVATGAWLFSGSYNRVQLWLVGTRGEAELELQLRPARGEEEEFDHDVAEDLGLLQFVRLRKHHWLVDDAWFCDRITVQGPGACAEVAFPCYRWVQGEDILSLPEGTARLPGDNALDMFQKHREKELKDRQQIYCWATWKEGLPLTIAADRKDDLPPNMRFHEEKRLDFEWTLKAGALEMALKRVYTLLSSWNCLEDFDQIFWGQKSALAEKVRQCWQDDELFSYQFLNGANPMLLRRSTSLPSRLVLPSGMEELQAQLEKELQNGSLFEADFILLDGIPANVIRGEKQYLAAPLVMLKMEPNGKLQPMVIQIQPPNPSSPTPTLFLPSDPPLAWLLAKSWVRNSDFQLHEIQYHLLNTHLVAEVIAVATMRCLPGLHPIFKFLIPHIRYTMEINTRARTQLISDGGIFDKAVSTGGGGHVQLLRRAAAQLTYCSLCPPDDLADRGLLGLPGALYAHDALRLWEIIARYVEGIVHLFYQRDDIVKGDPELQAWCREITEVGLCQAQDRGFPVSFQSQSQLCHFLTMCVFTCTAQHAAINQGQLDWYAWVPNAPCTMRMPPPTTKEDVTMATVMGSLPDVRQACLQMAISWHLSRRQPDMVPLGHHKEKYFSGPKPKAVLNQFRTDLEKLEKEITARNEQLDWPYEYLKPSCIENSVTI
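Hydroperoxide formation by human 12-lipoxygenase from 40 uM arachidonic acid was followed colorimetrically via ferric-xylenol orange complex, using the 573/405 nm absorbance ratio. Enzyme concentration was 150 nM, with 30 min reaction at room temperature.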
IMPase Li inh: cell-permeable IMPase inhibitors with lithium potentiation | Potency, µM (top dose mostly 59.4 µM), for the others: at the highest dose activity, negative = IMPase inhibition, most hits filed as inhibitors | actives 0.35% (n = 210,000) | CHO-M1 cells, IP1 TR-FRET (IP-One), carbachol + lithium | AID 1457;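 further: IP1 builds up when IMPase is blocked and the TR-FRET signal falls; potency means the concentration at half of the fitted maximal effect; plate controls were basal vehicle for no effect and high inhibitor control for full effect; nearly all actives have a fitted effect of over 50% in size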
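Concentration–response in CHO-M1 cells, lithium-potentiated; 30 min at 37C. IP1 detected by competitive TR-FRET after 10 min lysis at RT. Hill-fitted AC50.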
IMPase inh: cell-permeable inhibitors of inositol monophosphatase (IMPase) | AID 901 | P97697 | CHO-M1 cells, IP1 accumulation, HTRF TR-FRET ratio | inhibition (IP1 accumulation), % at 46.1 µM | 120,000 tested, under 10 active; active means well fitted curve in the direction sought with a large enough effect in the signal ratio, not every such curve was filed as active; inconclusive means small, poorly fitted or top-dose-only effect, or a change in a side signal; inactive means no such curve, though single readings can be large or run the other way; the % refers to the signal ratio;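 further: cells stimulated with carbachol in lithium chloride buffer; plate controls were DMSO basal wells for no effect and reference inhibitor wells for full effect; higher means more IMPase inhibition seen as more IP1 and lower FRET ratio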
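Measured: the HTRF emission ratio (665/620 nm) plus the 620 nm donor channel, each fitted to the Hill equation to give AC50. Cells were CHO-M1 given compounds up to 46 uM and a 30 min carbachol stimulation at 37C.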
HPGD block: HPGD (human) dehydrogenase inhibition; P15428; purified HPGD, NADH fluorescence kinetic, PGE2 substrate; Potency, µM, for inactives: at the highest dose activity change, negative = inhibition, actives largely listed as inhibitors; actives 4.3% (n = 150,000); AID 894; active means well fitted inhibition curve with a large enough effect, not every such curve was filed as active; inconclusive means small, poorly fitted or top-dose-only effect, or another doubt; inactive means no such curve, though single readings can be large or run the other way; further: potency means the concentration at half of the fitted maximal effect
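NADH formation kinetics: reaction with 30 uM PGE2 and 1 mM NAD+ (final), 20 nM enzyme, Tris-HCl pH 8 with Tween 20, after 15 min compound preincubation at room temperature. Fluorescence change, last versus first of five reads.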
Active calls of the source: *; ? = inconclusive; · = no result shown; [ ] = another dose, or the depositor's remark. Unless noted, the call rests on the fitted dose curve; in most records, active means well fitted curve in the direction sought with a large enough effect; inconclusive means small, poorly fitted or top-dose-only effect, or another doubt; inactive means no such curve, though single readings can be large; an effect the other way counts as inactive or inconclusive. Unless noted, on the % scale 0 is the no-effect control and ±100 the full control effect.

SMILES | 15-hLO-2 inh | PNC inhibitor | 12-hLO inh | IMPase Li inh | IMPase inh | HPGD block
CCc1c2c(nc3ccc(OC)cc13)OC(CC)C2 (configuration not stated) | -0.8% | · | 2.5% | -2.9% | · | -12.8%
COC(=O)c1c(-c2cccs2)csc1NC(=O)c1cccnc1 | 7.5% | -100.0* | -5.4% | 23.5%[38.3 µM] | 3.8 | ?
CCOC(=O)C1=C(O)/C(=C\c2ccc(OC)c(OC)c2)N=C1C | ? | 8.7 | -2.6% | 9.3%[38.3 µM] | 16.3 | -12.0%
COc1cc(C(=S)N2CCCC2)ccc1O | -26.5% | 12.2 | -14.2% | -15.8%[38.3 µM] | 4.8 | 28.2µM*
Cc1ccccc1NC(=S)NC(NC(=O)c1ccco1)C(Cl)(Cl)Cl (configuration not stated) | · | -119.8* | -17.3% | 10.0% | · | -15.8%
COc1ccc2occ(C(=O)c3ccccc3)c2c1 | · | · | · | 9.9% | · | ·
CC(C)(C)C1CCc2c(sc(NC(=O)CSc3ncn[nH]3)c2C#N)C1 (configuration not stated) | · | 12.6 | -5.4% | -0.9% | ? | 14.1µM*
O=C(CSc1nc(O)c(C2CCCCC2)c(=O)[nH]1)Nc1ccc(Cl)cc1 | -18.2% | -111.9* | ? | -9.5%[38.3 µM] | 5.8 | -6.3%
Cc1ccc(S(=O)(=O)N(C)C)cc1-n1c(SCC(=O)Nc2ccc(F)c(F)c2F)nc2ccccc2c1=O | · | -16.4 | 2.2% | 0.2% | · | -12.4%
CCOc1ccc(NC(=S)NCc2ccc3[nH]c(C)cc3c2)cc1 | · | · | · | -0.5% | · | ·
Cc1sc2nc(CSCC(=O)Nc3ccccc3C#N)[nH]c(=O)c2c1C | · | 5.4 | -6.6% | -4.2% | -1.3 | -25.8%
CCOC(=O)C(NCc1ccccn1)(NC(=O)c1cccnc1)C(F)(F)F (configuration not stated) | 39.5% | -86.1* | 10.2% | 17.2%[38.3 µM] | 12.9 | -5.7%
O=[N+]([O-])c1cccc2cn[nH]c12 | -1.5% | 16.6 | -9.8% | 1.2% | -0.9 | -7.3%
COC(=O)NC(C(=O)OC)(C(=O)OC)c1ccccc1 | · | · | · | 10.0% | · | -2.9%
O=c1oc2cc(Br)ccc2n1CSC1=NCCS1 | -17.3% | -20.2 | -14.5% | 15.0%[38.3 µM] | 2.3 | 22.4µM*
CCN(CC)C(=O)c1sc(NC(=O)c2ccc(Br)o2)c(C(=O)OC)c1C | -0.1% | 56.0 | 6.0% | 30.9%[38.3 µM] | 6.1 | 15.8µM*
Cn1nc(-c2ccc(OCC(=O)Nc3ccccc3)cc2)c2ccccc2c1=O | -10.4% | ? | 7.4% | 40.2%[38.3 µM] | 8.8 | 28.2µM*
O=C(CC1CCCCC1)NCc1cn2ccsc2n1 | 2.8% | 6.5 | -5.6% | -9.6%[38.3 µM] | 4.6 | 22.4µM*
Cc1ccc(N(NC(=O)C(O)(c2ccccc2)c2ccccc2)C(=O)CCl)cc1 | · | 30.3 | -4.3% | 9.6% | · | 11.2µM*
CC1=NN(C(=O)c2ccc(Cn3cc(Br)c([N+](=O)[O-])n3)o2)C(O)(C(F)(F)F)C1 (configuration not stated) | · | -113.8* | -6.0% | -9.4% | · | -6.3%
O=C(c1nc2ccccc2s1)N1CCN(c2ccccn2)CC1 | -25.3% | -9.2 | -7.5% | 35.6%[38.3 µM] | -2.5 | -7.2%
CC1CCC(NC(=O)Nc2cccs2)CC1 (configuration not stated) | -23.5% | 38.9 | -15.2% | 26.0%[38.3 µM] | 3.5 | ?
COc1ccc2c(c1)c1nnc(SCC(=O)N3C(C)CCCC3C)nc1n2C (configuration not stated) | 3.5% | 55.2 | -2.0% | 5.7%[38.3 µM] | 4.2 | 11.2µM*
O=C(C1=C[C@@H](c2ccccc2)C[C@@H](OCc2ccc(CO)cc2)O1)N1CCCCCCC1 | · | · | · | 15.3% | · | ·
COc1cc(C(=O)N/N=C/c2cc([N+](=O)[O-])cs2)cc(OC)c1OC | · | -102.6* | 0.4% | 4.0% | · | -7.6%
SMILES | 15-hLO-2 inh | PNC inhibitor | 12-hLO inh | IMPase Li inh | IMPase inh | HPGD block
CCCC(C)NC(=O)c1ccc(-c2ccccc2)cc1 (configuration not stated) | · | · | · | -8.7% | · | ·
CN(C)CCC(=O)c1ccc(Cl)cc1 | ? | ? | -5.4% | -19.3%[38.3 µM] | 4.8 | 15.8µM*
CC(C)C(=O)Nc1ccc(C(=O)NNC(=O)CCc2ccccc2)cc1 | · | -12.6 | -1.7% | -9.6% | · | -12.3%
O=C(Nc1ccccc1)c1ccc(Cc2nc3ccccc3[nH]2)cc1 | · | · | -0.3% | · | · | -2.6%
COc1ccc(OC)c(C(=O)COC(=O)CNC(=O)C2CCCCC2)c1 | -5.5% | -1.6 | -0.1% | 3.9%[38.3 µM] | -2.1 | -15.8%
Cc1csc(NC(=O)c2nc3nc(C)cc(C)n3n2)n1 | 2.5% | -95.4* | -0.5% | -11.5%[38.3 µM] | -3.5 | -15.9%
